Measured values: ChEMBL document CHEMBL3433997, “St. Jude Leishmania screening dataset” (2016)
Values joined by “and” are separate entries in the source; they are usually repeats but may differ in a detail not shown here. Equal entries are not always repeated.

What follows are compounds tested against Hexose transporter 1 (Plasmodium falciparum) (UniProt O97467) (assay: ST_JUDE_LEISH: Cytotoxicity at 2uM final concentration against transgenic Leishmania Mexicana promastigotes LmPfHT that are glucose transport deficient and complemented with the Plasmodium falciparum hexose transporter. Activity is measured by DNA content using SYBR green in vitro).
Assay type: functional

Compound | inhibition
Cc1ccc(C2=NNC3(S2)C(=O)Nc2ccc(C)cc23)cc1 (stereo not given) | 2.71%
CCC(CC)(Cc1ccccc1)NC(=O)[C@H](CC1CCCCC1)Nc1ccc(C#N)c2ccccc12 | -0.75%
CS(=O)(=O)c1cc2c(Nc3ccc(N4CCOCC4)cc3)c(C(N)=O)cnc2cc1Br | 1.07%
COc1cccc(CNC(=O)c2ccnc(-c3cccc(CN(C)C4CCN(C)CC4)c3)c2)c1 | -0.18%
Cc1ccc2c(c1[N+](=O)[O-])N=NCC2Oc1ccccc1 (stereo not given) | 9.1%
CCOC(=O)N1NC(=O)N(c2ccccc2)C1(c1ccccc1)c1ccccc1 | 1.19%
Cc1cc(Nc2ncc3c(n2)N(C2CCC2)CC3)ccc1N1CCN(C)CC1 | 1.15%
CCCCc1ccc(Cc2cnc3nc(N)nc(N)c3c2C)cc1 | 23%
Cc1[nH]c(C)c(-c2ccc(OCc3cc(F)cc(F)c3)nc2)c(=O)c1Cl | 4.58%
CC(=O)Nc1ccc(CN2CCCN(c3cc(NC(=O)c4cccc(C)c4)ccn3)CC2)cc1 | 11.9%
COc1ccc2c(c1)CC(C)(C)NC2CCCCCCCCC1NC(C)(C)Cc2cc(OC)ccc21 (stereo not given) | 2.26%
Cc1cc(NC(=O)NC(=N)N)ccc1Cl | 5.72%
Cc1ccc2nc(C)cc(NC(=O)Nc3ccc(N(C)C)cc3)c2c1 | 5.69%
COc1ccc(-c2ccc(CNC(=O)c3ccc(C#N)cc3)c(F)c2)cc1CN1CCCN(C)CC1 | 0.66%
Cc1cccc2nc(-c3ccc(-c4cccc(CNCCc5ccncc5)c4)cc3)[nH]c12 | 3.23%
CC(C)(C)c1ccc(NC(=O)c2ccc(CN3CCCN(Cc4ccc(F)cc4)CC3)cc2)cc1 | -1.93%
Cc1cc(NC(=O)c2coc3cc(F)c(N4CC(C)N(C)C(C)C4)cc23)ccc1-n1ccnc1 (stereo not given) | 1.16%
O=C(Nc1cccc(F)c1)N[C@H]1CCN(CCCCCNC(=O)C2CC2c2ccc(Cl)c(Cl)c2)C1 (stereo not given in full) | 3.61%
CCOC(=O)C(C(=O)OCC)c1nc(C)ns1 | 0.58%
CO/C(=C\C=C\c1cc2cc(Cl)c(Cl)cc2[nH]1)C(=O)NCCCN1CCN(c2ccc(OC)cc2)CC1 | 2.47%

Compound | inhibition
Ic1cc(CNC2CCCCC2)ccc1OCc1cccc(COc2ccc(CNC3CCCCC3)cc2I)c1 | 3.76%
NC1CCN(Cc2cccc(-c3ccc(-c4nc5cc(C(F)(F)F)ccc5[nH]4)cc3)c2)C1 (stereo not given) | 5.22%
CC(C)C[C@H](Nc1ccc(C#N)c2ccccc12)C(=O)NC(C)(C)C12CC3CC(CC(C3)C1)C2 | 5.78%
COc1cc(CNCCCNc2cc(=O)c3ccccc3[nH]2)c2c(c1)C(C)CN2C(=O)OC(C)(C)C (stereo not given) | 10.7%
Cc1cccc2nc(-c3ccc(-c4ccc(CN5CCC(N)C5)cc4)s3)[nH]c12 (stereo not given) | 0.94%
CNC(=O)c1ccccc1Nc1nc(Nc2ccc(N3CCOCC3)cc2)ncc1Cl | 84.9%
O=C(Nc1ccc(OC2CCN(Cc3ccsc3)CC2)c(Cl)c1)c1cccs1 | 2.38%
CCN1CCC(N(Cc2ccc(-c3ccc(C(F)(F)F)cc3)cc2)C(=O)Cn2nc(C)c(=O)cc2SCc2ccc(F)cc2)CC1 | 0.04%
CCC(C)C#Cc1c(C)nc(N)nc1N (stereo not given) | 0.61%
CCCCCCCNC(=O)NCC1CCCN(CCCCCNC(=O)/C=C/c2ccc(Cl)c(Cl)c2)C1 (stereo not given) | 4.27%
NC1=NC(c2ccccc2)(c2cccc(O)c2)C(=O)N1CCCc1ccccc1 (stereo not given) | 10.4% and 1.45%
COC(=O)[C@@H](NC(=O)[C@@H](Nc1ccc(C#N)c2ccccc12)C(C)(C)C)c1ccc(O)cc1 | 1.12%
Cc1cccc2nc(-c3cccc(-c4cccc(NC(=O)c5cnccc5C(F)(F)F)c4)c3)[nH]c12 | 0.6%
COc1c(C2CCN(CCCCNC(=O)c3ccc(-c4ccc(C#N)cc4)cc3)CC2)ccc2c1C(C)(C)CCC2(C)C | 2.62%
COc1ccc(N2CCN(CCCN3CCN(C(=O)c4ccc(/C=C/c5ccc(Cl)c(Cl)c5)cc4)CC3)CC2)c(OC)c1 | 6.21%
CC(Cc1ccc(NC(=O)c2ccc(CNCc3ccccc3)cc2)cc1)N(CCc1cccc(Cl)c1)C(=O)OC(C)(C)C (stereo not given) | 4.74%
CCN(CC)CCN(Cc1ccc(-c2ccc(C(F)(F)F)cc2)cc1)C(=O)Cn1c(CCc2cccc(F)c2F)cc(=O)c(C)c1C | 8.35%
Cc1noc(C)c1-c1cccc(CNCc2cccc(-c3cccc(-c4nc5cccc(C)c5[nH]4)c3)c2)c1 | -0.81%
O=C(/C=C/c1ccccc1Cl)NC1CCC(CN2CCC(c3c[nH]c4ccncc34)CC2)CC1 (stereo not given) | 0.35%
Cc1cc(C2CCN(CCCCNC(=O)c3ccc(NC(=O)c4ccc(Cl)cc4)cc3)CC2)c(C)cc1OC(C)C | -1.19%

Each compound was assayed against Glucose transporter (Leishmania mexicana) (UniProt O61059) (assay: ST_JUDE_LEISH: Cytotoxicity at 2uM final concentration against transgenic Leishmania Mexicana promastigotes LmGT2 that are glucose transport deficient and complemented with the L. Mexicana glucose transporter 2. Activity is measured by DNA content using SYBR green in vitro).
Assay type: functional

Compound | inhibition
Cc1ccc(C2=NNC3(S2)C(=O)Nc2ccc(C)cc23)cc1 (stereo not given) | 3.44%
CCC(CC)(Cc1ccccc1)NC(=O)[C@H](CC1CCCCC1)Nc1ccc(C#N)c2ccccc12 | -0.23%
CS(=O)(=O)c1cc2c(Nc3ccc(N4CCOCC4)cc3)c(C(N)=O)cnc2cc1Br | 3.69%
COc1cccc(CNC(=O)c2ccnc(-c3cccc(CN(C)C4CCN(C)CC4)c3)c2)c1 | 1.78%
Cc1ccc2c(c1[N+](=O)[O-])N=NCC2Oc1ccccc1 (stereo not given) | 10.6%
CCOC(=O)N1NC(=O)N(c2ccccc2)C1(c1ccccc1)c1ccccc1 | 2.17%
Cc1cc(Nc2ncc3c(n2)N(C2CCC2)CC3)ccc1N1CCN(C)CC1 | 1.26%
CCCCc1ccc(Cc2cnc3nc(N)nc(N)c3c2C)cc1 | 15.6%
Cc1[nH]c(C)c(-c2ccc(OCc3cc(F)cc(F)c3)nc2)c(=O)c1Cl | 2.08%
CC(=O)Nc1ccc(CN2CCCN(c3cc(NC(=O)c4cccc(C)c4)ccn3)CC2)cc1 | 10.9%
COc1ccc2c(c1)CC(C)(C)NC2CCCCCCCCC1NC(C)(C)Cc2cc(OC)ccc21 (stereo not given) | 0.77%
Cc1cc(NC(=O)NC(=N)N)ccc1Cl | 3.21%
Cc1ccc2nc(C)cc(NC(=O)Nc3ccc(N(C)C)cc3)c2c1 | 7.68%
COc1ccc(-c2ccc(CNC(=O)c3ccc(C#N)cc3)c(F)c2)cc1CN1CCCN(C)CC1 | -3.44%
Cc1cccc2nc(-c3ccc(-c4cccc(CNCCc5ccncc5)c4)cc3)[nH]c12 | 0.92%
CC(C)(C)c1ccc(NC(=O)c2ccc(CN3CCCN(Cc4ccc(F)cc4)CC3)cc2)cc1 | 1.74%
Cc1cc(NC(=O)c2coc3cc(F)c(N4CC(C)N(C)C(C)C4)cc23)ccc1-n1ccnc1 (stereo not given) | -1.58%
O=C(Nc1cccc(F)c1)N[C@H]1CCN(CCCCCNC(=O)C2CC2c2ccc(Cl)c(Cl)c2)C1 (stereo not given in full) | 0.83%
CCOC(=O)C(C(=O)OCC)c1nc(C)ns1 | 0.53%
CO/C(=C\C=C\c1cc2cc(Cl)c(Cl)cc2[nH]1)C(=O)NCCCN1CCN(c2ccc(OC)cc2)CC1 | 1.28%

Compound | inhibition
Ic1cc(CNC2CCCCC2)ccc1OCc1cccc(COc2ccc(CNC3CCCCC3)cc2I)c1 | 2.65%
NC1CCN(Cc2cccc(-c3ccc(-c4nc5cc(C(F)(F)F)ccc5[nH]4)cc3)c2)C1 (stereo not given) | 2.71%
CC(C)C[C@H](Nc1ccc(C#N)c2ccccc12)C(=O)NC(C)(C)C12CC3CC(CC(C3)C1)C2 | 2.11%
COc1cc(CNCCCNc2cc(=O)c3ccccc3[nH]2)c2c(c1)C(C)CN2C(=O)OC(C)(C)C (stereo not given) | 4.19%
Cc1cccc2nc(-c3ccc(-c4ccc(CN5CCC(N)C5)cc4)s3)[nH]c12 (stereo not given) | -2.11%
CNC(=O)c1ccccc1Nc1nc(Nc2ccc(N3CCOCC3)cc2)ncc1Cl | 74.6%
O=C(Nc1ccc(OC2CCN(Cc3ccsc3)CC2)c(Cl)c1)c1cccs1 | 2.85%
CCN1CCC(N(Cc2ccc(-c3ccc(C(F)(F)F)cc3)cc2)C(=O)Cn2nc(C)c(=O)cc2SCc2ccc(F)cc2)CC1 | 0.46%
CCC(C)C#Cc1c(C)nc(N)nc1N (stereo not given) | 0.17%
CCCCCCCNC(=O)NCC1CCCN(CCCCCNC(=O)/C=C/c2ccc(Cl)c(Cl)c2)C1 (stereo not given) | 2.15%
NC1=NC(c2ccccc2)(c2cccc(O)c2)C(=O)N1CCCc1ccccc1 (stereo not given) | 6.85% and 0.63%
COC(=O)[C@@H](NC(=O)[C@@H](Nc1ccc(C#N)c2ccccc12)C(C)(C)C)c1ccc(O)cc1 | 0.19%
Cc1cccc2nc(-c3cccc(-c4cccc(NC(=O)c5cnccc5C(F)(F)F)c4)c3)[nH]c12 | -3.32%
COc1c(C2CCN(CCCCNC(=O)c3ccc(-c4ccc(C#N)cc4)cc3)CC2)ccc2c1C(C)(C)CCC2(C)C | -0.67%
COc1ccc(N2CCN(CCCN3CCN(C(=O)c4ccc(/C=C/c5ccc(Cl)c(Cl)c5)cc4)CC3)CC2)c(OC)c1 | 5.56%
CC(Cc1ccc(NC(=O)c2ccc(CNCc3ccccc3)cc2)cc1)N(CCc1cccc(Cl)c1)C(=O)OC(C)(C)C (stereo not given) | 3.04%
CCN(CC)CCN(Cc1ccc(-c2ccc(C(F)(F)F)cc2)cc1)C(=O)Cn1c(CCc2cccc(F)c2F)cc(=O)c(C)c1C | 3.62%
Cc1noc(C)c1-c1cccc(CNCc2cccc(-c3cccc(-c4nc5cccc(C)c5[nH]4)c3)c2)c1 | -0.78%
O=C(/C=C/c1ccccc1Cl)NC1CCC(CN2CCC(c3c[nH]c4ccncc34)CC2)CC1 (stereo not given) | 1.34%
Cc1cc(C2CCN(CCCCNC(=O)c3ccc(NC(=O)c4ccc(Cl)cc4)cc3)CC2)c(C)cc1OC(C)C | -1.68%
